Assay [1] is described as follows: IUF_NPC5_oligodendrocyte_differentiation_120hr: Leibniz Research Institute for Environmental Medicine (IUF) 120-hour Oligodendrocyte Differentiation Assay (NPC5) (AID 2284304).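 Note: primary human fetal neural progenitor spheres plated to migrate and differentiate.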 A digest of the protocol: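 Oligodendrocyte differentiation scored as O4-positive cells, found by CNN image analysis, as percent of Hoechst-stained nuclei in the migration area. Scoring followed 5 days of exposure of plated hNPC neurospheres differentiating in DMEM/F12 N2 medium at 37C, with compound refreshed at day 3.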

Assay [2] in a line: IUF_NPC2-5_cytotoxicity_72hr: Cytotoxicity Assessment at 72 hours in the Leibniz Research Institute for Environmental Medicine (IUF) Neural Progenitor Cell Migration and Differentiation Assay for Cytotoxicity (NPC2-5) (AID 2284306).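 Note: LDH release into supernatant measured by resorufin fluorescence marking membrane damage.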 A digest of the protocol: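 Membrane-integrity cytotoxicity at 72 h, read as LDH-driven resorufin fluorescence in supernatant. hNPC spheres from fetal cortex differentiate on coated plates in N2 medium, 37C, 5% CO2; seven serial compound concentrations plus solvent control (DMSO ≤0.1%).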

Assay [3] in a line: VALA_TUBHUV_Agonist_CellCount: Viability Assessment in the VALA Sciences human Umbilical Vein Endothelial Tubule Formation (TUBHUV) Agonism Assay (AID 2284309). Summed up: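 Viability endpoint by fluorescent imaging of fixed nuclear/CD31-stained HUVEC–HDF co-cultures. Readout is cell count, fitted upward against 0.1% DMSO. Compound exposure was 72 h in 10 ng/ml VEGF, after 3-day co-culture priming.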

Records with an inconclusive call do not appear. Calls of active or inactive are those of the source. Rule for the calls: active = hit-call score of the fitted dose curve at least 0.9, where 1 is the maximum; inconclusive = response in the unintended direction; inactive = score below 0.9.

Turning to `Cn1cc[nH]c1=S`, the compound was called inactive in assay [1], in assay [2] and in assay [3].
The term AC50 denotes the concentration giving half of the maximal activity seen. As to `CCCC(CCC)C(=O)O`, in assay [1], the AC50 is 999 µM (active).
For the compound `Nc1ccn([C@@H]2O[C@H](CO)[C@@H](O)[C@@H]2O)c(=O)n1`, in assay [2], the AC50 was 0.237 µM (active).
As for `OCCNCCO`, the call in assay [3] was inactive.

(Values after PubChem BioAssay (EPA / NIEHS).)
